In the library only some 6.5% were active in any assay of this set; here they are far more common.
Fluor 339 460 – intrinsic fluorescence of library compounds, ex339/em460 – biochemical, MLSMR library, data from DPM-DC assay, artefact control, profiling panel | AID 709, 2007 | hit rate 5.5% among 65,000 | fluorescence fold increase at 10 µM | compound autofluorescence, ex339/em460 nm, NADH buffer; hits give high values; 1 = no-compound wells, NADH background;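 active = at 10 µM, mean starting fluorescence two-fold or more over control wells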;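 note: signal is the first read of a kinetic run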
MK inhibit – S. pneumoniae MK inhibitors, primary screen, biochemical, PK/LDH-coupled NADH absorbance; mevalonate kinase [Streptococcus pneumoniae D39]; purified MK, PK/LDH-coupled NADH absorbance 340 nm; inhibition, % at 10 µM; hit rate 0.48% among 65,000;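 active = ranked among the strongest by inhibition in the single 10 µM screen, a fixed top-ranked set picked for dose follow-up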
DPM-DC inhibit – S. pneumoniae DPM-DC inhibitors, primary screen, biochemical, PK/LDH-coupled NADH fluorescence. diphosphomevalonate decarboxylase (Streptococcus pneumoniae D39). purified DPM-DC. calls only at 10 µM. hit rate 0.49% among 65,000. AID 556, 2006;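 active = the 320 compounds with the highest percent inhibition in the single-dose primary screen, excluding strongly autofluorescent ones, cut at about 32% in these data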;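 note: kinetic rate of NADH fluorescence loss reporting ADP formed by the decarboxylase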
PMK inhibit – S. pneumoniae PMK inhibitors, primary screen, biochemical, mevalonate pathway, pilot trial included; phosphomevalonate kinase (Streptococcus pneumoniae D39); purified PMK, PK/LDH-coupled NADH absorbance 340 nm; inhibition, % at 10 µM; hit rate 0.49% among 65,000;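 active = top-ranked compounds by inhibition in the single 10 µM screen, taking a fixed number of the strongest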
NADH coupling – inhibitors of PK/LDH coupling enzymes, profiling panel, artefact control, biochemical, MLSMR library. hit rate 0.02% among 65,000. IC50, µM (doses to about 10 µM). AID 774, 2007. coupled PK/LDH NADH assays, four targets;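 active = single-dose screening hits from any of four coupled enzyme assays that gave an IC50 when retested across doses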;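 note: the DPM-DC format reads NADH fluorescence rather than 340 nm absorbance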
Abs 340nm – compound light absorbance at 340 nm, profiling panel, artefact control, biochemical, MLSMR library, data from PS, PMK, MK assays | fold change at 10 µM | 65,000 tested, under 10 active | compound absorbance at 340 nm, fold over control;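 active = at 10 µM dose, initial 340 nm absorbance at least 2 fold that of control wells; inactive = change under 2 fold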;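 note: initial absorbance extrapolated from kinetic A340 decline of NADH oxidation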
A number is an active result; . = inactive; / = not tested or not shown; + = active, no number.

SMILES	Fluor 339 460	MK inhibit	DPM-DC inhibit	PMK inhibit	NADH coupling	Abs 340nm
Cc1cc(NCc2ccccc2)nc(-c2ccccc2O)n1	2.2	.	/	.	.	.
CC(C)(C)OC(=O)N1CCC[C@H]1c1nnc(SCc2ccccc2F)o1	.	.	.	.	.	.
COc1cccc2[nH]c3c(N4CCC(C(N)=O)CC4)ncnc3c12	3.7	.	/	.	.	.
CCOC(=O)N1CCN(C(=O)c2ccc(N3C(=O)c4ccccc4C3=O)cc2)CC1	.	.	.	.	.	.
CCN1CCN(CCCNC(=O)c2cn(CCOC)c(=O)c3c2c2ccccc2n3C)CC1	2.98	.	.	.	.	.
CCC(=O)Nc1c2c(nn1-c1ccc(OC)cc1)CS(=O)C2 (stereo not drawn)	.	.	.	.	.	.
CC(=O)c1c(C)[nH]c(C(=O)OCCCCN2C(=O)c3ccccc3C2=O)c1C	.	.	.	.	.	.
Cn1c(=O)c2c(-c3ccccc3)n(N3CCOCC3)cc2n(C)c1=O	.	.	.	.	.	.
Cc1oc2c(CN3CCCC3)c(O)ccc2c(=O)c1Oc1ccccc1Br	3.85	.	/	.	.	.
CCOC(=O)CSCc1nc(-c2ccc(Cl)cc2)oc1C	.	.	.	.	.	.
COc1ccc2c(C)cc(=O)oc2c1C	2.1	.	/	.	.	.
O=C(c1n[nH]c(=O)c2ccccc12)N1CCN(C2c3ccccc3-c3ccccc32)CC1	.	.	.	29	.	.
CC(=O)OC(Cn1ccnc1)c1ccccc1 (stereo not drawn)	.	.	.	.	.	.
Cc1cccn2c(=O)c3cc(C(=O)Nc4ccc(N(C)C)cc4)n(C)c3nc12	.	.	.	.	.	.
COc1cccc(OC)c1-c1nn2c(-c3cc(-c4ccccc4)n[nH]3)nnc2s1	.	.	.	26	46µM	.
N#Cc1nc(Cc2cccc3ccccc23)oc1NCc1ccc(F)cc1	.	.	.	.	.	.
CCOC(=O)Cc1csc(NC(=O)COc2ccc(N(C)S(=O)(=O)c3cccs3)cc2)n1	.	.	.	.	.	.
Cc1ccc2[nH]c3c(=O)n(CCN4CCNCC4)cnc3c2c1	3.1	.	.	.	.	.
COc1cc(NC(=O)c2cc(CC(C)C)on2)c(OC)cc1Cl	.	57	.	.	.	.
CC1(C)Cc2c(C#N)c(NC3CCCCC3)nc(-c3ccco3)c2CO1	2.2	.	/	.	.	.
O=C1NC(c2ccncc2)Nc2ccccc21 (stereo not drawn)	2.5	.	.	.	.	.
COc1ccc(-n2c(SCC(=O)N3CCCC3)nc3c([nH]c4ccccc43)c2=O)cc1	.	.	.	.	.	.
Cc1ccc(S(=O)(=O)c2c(N)n(Cc3ccco3)c3nc4ccccc4nc23)cc1	2.2	.	/	.	.	.
COc1cc(CN2CCC(C(=O)NC3CCCC3)CC2)ccc1O	2	.	/	.	.	.
COc1ccccc1CC(=O)Nc1ccc(-c2nnc(-c3ccco3)o2)cc1	2.3	.	/	.	.	.
SMILES	Fluor 339 460	MK inhibit	DPM-DC inhibit	PMK inhibit	NADH coupling	Abs 340nm
COC(=O)c1c(C)nc(C)c2c(=O)oc3ccccc3c12	.	.	.	.	.	.
CCOC(=O)N1CCC(N2C(=O)c3ccccc3C2Nc2ccc3c(C)cc(=O)oc3c2)CC1 (stereo not drawn)	2.5	.	/	.	.	.
CC1CCc2nc(N)c(C#N)c(-c3cccnc3)c2C1 (stereo not drawn)	.	.	.	.	.	.
C=CCOc1nc2c(c(=O)n(C)c(=O)n2C)n1Cc1c(Cl)cccc1Cl	.	.	.	.	.	.
Cc1cc(=O)oc2cc(OCc3ccc(S(=O)(=O)N4CCOCC4)cc3)ccc12	2.1	.	/	.	.	.
COC(=O)c1ccc2[nH]c(C)cc(=O)c2c1	2.3	.	/	.	.	.
Cn1c(C(=O)N2CCc3ccccc32)cc2c(=O)n3ccccc3nc21	.	.	.	.	.	.
Cc1ccc2[nH]c(=O)c(CN(Cc3cccnc3)Cc3nnnn3CCN3CCOCC3)cc2c1	.	.	.	.	.	.
C=CCn1c(-c2ccc(OC)cc2)nc2ccccc21	.	.	.	.	.	.
Cc1cccc(NC(=O)C(NS(=O)(=O)c2ccc3c(c2)CCC(=O)N3)c2ccccc2)n1 (stereo not drawn)	.	.	.	.	.	.
CC(C)Cc1nc(N2CCN(C(=O)c3ccco3)CC2)c(C#N)c2c1CCC2	.	.	.	.	.	.
CS(=O)(=O)Nc1ccccc1C(=O)NC1CC2CCC1C2 (stereo not drawn)	3.8	.	/	.	.	.
COc1cc(OC)cc(-n2c3nc4ccccc4nc3c3c(=O)n(CC4CCCO4)cnc32)c1 (stereo not drawn)	.	.	.	.	.	.
CCOc1ccc2[nH]c(=O)c(C(c3nnnn3C3CCCCC3)N3CCN(CC)CC3)cc2c1 (stereo not drawn)	3.7	.	/	.	.	.
CCOCC(=O)Nc1cc(-c2cn3cccnc3n2)ccc1C	5.3	.	/	.	.	.
C=CCn1cc(C(=O)NCCCOC)c(=O)c2cc(S(=O)(=O)N(CC)CC)ccc21	.	.	.	.	.	.
CCOC(=O)c1cnc(SCC(=O)N2CCN(C(=O)c3ccco3)CC2)nc1N	.	.	.	25	.	.
Cc1sc(NC(=O)c2oc3ccccc3c2C)c(C#N)c1C	3.8	.	/	.	.	.
CCCN(C(=O)c1ccccc1N)c1c(C)n(C)n(-c2ccccc2)c1=O	.	.	.	29.0	.	.
CCn1c(=O)c2cc(S(=O)(=O)NC3CCCCC3)ccc2n(CC)c1=O	.	.	.	.	.	.
CCCCCCN=CC1=C(O)C(C(=O)OC)C(C)(C)CC1=O (stereo not drawn)	.	.	.	.	.	.
Cc1ccc(S(=O)(=O)c2cc3c(=O)n4cccc(C)c4nc3n(Cc3ccco3)c2=N)cc1C	2.3	.	.	.	.	.
CN(Cc1ccccc1)Cc1c[nH]c2ccccc12	.	.	.	.	.	.
CCOc1ccc(C2C(C#N)=C(N)Oc3cc(C)n(CCN(C)C)c(=O)c32)cc1OCC (stereo not drawn)	.	.	.	.	.	.
CCOC(=O)c1cc(C(=O)OCC)c2cc(Br)ccc2n1	.	.	.	.	.	.
SMILES	Fluor 339 460	MK inhibit	DPM-DC inhibit	PMK inhibit	NADH coupling	Abs 340nm
CCOc1c(C(N)=O)c(-c2ccccc2)c2c(=O)[nH]c3ccccc3n12	3.8	.	/	.	.	.
N#Cc1nc(-c2ccco2)oc1N1CCN(Cc2ccccc2)CC1	.	.	.	.	.	.
COc1ccc(CC(=O)Nc2cccc(-c3nnc(-c4ccco4)o3)c2)cc1	.	.	.	.	.	.
COCCCn1c(=N)c(C(=O)NCc2ccc3c(c2)OCO3)cc2c(=O)n3ccccc3nc21	.	.	.	.	.	.
COc1cccc2[nH]c3c(N4CCCC(C)C4)ncnc3c12 (stereo not drawn)	3.4	.	/	.	.	.
Cc1c(-c2ccccc2)c(P(=O)(N2CCOCC2)N2CCOCC2)c2ccccn12	5	.	/	.	.	.
COc1cc(CC(=O)Nc2ccc(S(=O)(=O)N(C)C)cc2)cc(OC)c1OC	.	.	.	.	.	.

Screening data as filed in PubChem.
